Screens from PubChem BioAssay.
Rows were chosen to be rich in hits. Some 9.8% of all compounds tested hit in one or more screens of this group.
ALDH1A1 inh – ALDH1A1 (human) enzyme inhibition | P00352 | Purified ALDH1A1, NADH fluorescence, propionaldehyde substrate | Potency, µM (top dose mostly 75.3 µM), for inactives: top-dose activity, negative = inhibition, hits mostly inhibitors | 220,000 compounds, 7.3% hits; active = well fitted inhibition curve with a large enough effect, not every such curve was filed as active; inconclusive = small, poorly fitted or top-dose-only effect, or another doubt; inactive = no such curve, though single readings can be large or run the other way;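 also: potency is read from the fitted curve at half-maximal effect; plate controls were no enzyme wells and a reference inhibitor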
CBFb-RUNX1 inh – CBF-beta/RUNX1 interaction disruption | Q01196+Q13951 | AlphaScreen CBFb-His/RUNX1-biotin binding, biochemical | Potency, µM (doses to about 59.8 µM), for inactives: top-dose activity, negative = inhibition, usual class: inhibitors | 230,000 tested, under 10 active; also: % of control where 0% means no effect
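Interaction loss through any mechanism counts as activity. Pre-formed complex of His-CBF-beta and biotin-RUNX1 (30 nM apiece) is incubated with compound 15 min, then with 50 ng nickel and 50 ng streptavidin beads for 90 min before AlphaScreen detection.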
HTT cytoprotect – Huntington cell model cytoprotection by ATP luminescence; PC12 HTT-Q103 induced, cytoprotection, ATP luminescence, 40 h; Potency, µM (doses to about 56.4 µM), without a hit: cytoprotection (ATP increase), actives largely listed as activators; 230,000 compounds, 0.14% hits; AID 1471; also: potency is read from the fitted curve at half-maximal effect; % of control where 0% means no effect; nearly all actives have a fitted effect of over 45% in size
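Stable PC12 Q103-GFP cells in serum-supplemented, phenol red-free DMEM; induction by tebufenozide at 100 nM final; compound dose series; cell viability quantified luminescently from ATP.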
KDM4E inh – JMJD2E (human) inhibition; B2RXH2; JMJD2E catalytic domain, FDH-coupled NADH fluorescence (FDH is formaldehyde dehydrogenase); Potency, µM (series often up to 57.1 µM), for the others: at the highest dose activity change, negative = inhibition, usual class: inhibitors; 230,000 compounds, 1.6% hits; AID 2147; active = well fitted inhibition curve with a large enough effect, not every such curve was filed as active; inconclusive = small, poorly fitted or top-dose-only effect, or another doubt; inactive = no such curve, though single readings can be large or run the other way;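 also: potency is read from the fitted curve at half-maximal effect; 0% = wells with enzyme and -100% = buffer wells without enzyme; nearly all actives have a fitted effect of over 50% in size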
Target sequence (B2RXH2 1-337 limits assumed): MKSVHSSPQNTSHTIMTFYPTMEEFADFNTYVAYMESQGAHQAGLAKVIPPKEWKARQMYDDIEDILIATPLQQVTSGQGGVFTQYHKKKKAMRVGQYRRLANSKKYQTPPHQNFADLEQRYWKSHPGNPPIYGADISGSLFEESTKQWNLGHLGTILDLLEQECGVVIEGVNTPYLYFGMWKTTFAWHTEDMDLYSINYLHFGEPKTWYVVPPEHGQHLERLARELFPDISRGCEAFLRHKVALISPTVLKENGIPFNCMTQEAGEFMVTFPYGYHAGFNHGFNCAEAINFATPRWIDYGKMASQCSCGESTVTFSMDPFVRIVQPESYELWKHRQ
HTT aggregate – mutant huntingtin aggregation inhibition. PC12 HttQ103-GFP aggregates, Acumen cytometry, 40 h. Potency, µM (titrated, usually from 46.1 µM), without a hit: at the highest dose activity change, negative = inhibition, hits mostly inhibitors. 220,000 compounds, 1.1% hits. AID 1688; also: potency is read from the fitted curve at half-maximal effect; % is scaled to controls: 0 for no effect and ±100 for the full control effect; nearly all actives have a fitted effect of over 60% in size
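Steps: seed 1500 PC12 HTTQ103-GFP cells/well; add tebufenozide, 100 nM final; add compound titration; add ATPLite reagent; quantify GFP aggregates by laser scanning cytometry.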
HPGD inh – inhibitors of human 15-hydroxyprostaglandin dehydrogenase (HPGD) | Potency, µM, inactives show at the top dose activity change, negative = inhibition, hits mostly inhibitors | 150,000 compounds, 4.3% hits | P15428 | purified HPGD, NADH fluorescence kinetic, PGE2 substrate; active = well fitted inhibition curve with a large enough effect, not every such curve was filed as active; inconclusive = small, poorly fitted or top-dose-only effect, or another doubt; inactive = no such curve, though single readings can be large or run the other way; also: potency is read from the fitted curve at half-maximal effect; % is scaled to controls: 0 for no effect and ±100 for the full control effect
Target sequence (P15428 whole entry, looked up): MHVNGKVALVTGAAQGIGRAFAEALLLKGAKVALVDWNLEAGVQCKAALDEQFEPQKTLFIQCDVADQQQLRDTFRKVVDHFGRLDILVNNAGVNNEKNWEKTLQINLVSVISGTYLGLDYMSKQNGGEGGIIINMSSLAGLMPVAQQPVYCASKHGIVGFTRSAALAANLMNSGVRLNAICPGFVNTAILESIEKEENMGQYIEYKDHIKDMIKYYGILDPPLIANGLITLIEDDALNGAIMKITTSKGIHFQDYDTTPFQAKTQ
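20 nM HPGD preincubated 15 min at room temperature with compound in 50 mM Tris-HCl pH 8, 0.01% Tween 20. Started with 1 mM NAD+ and 30 uM prostaglandin E2; NADH fluorescence (360/450 nm) read 5 times over 30-s intervals, last minus first.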
* hit, by the source's call; u = inconclusive; x = no result shown; [ ] = remark or other dose. Unless noted, calls follow the shape of the dose curve; as a rule, active = well fitted curve in the direction sought with a large enough effect; inconclusive = small, poorly fitted or top-dose-only effect, or another doubt; inactive = no such curve, though single readings can be large; an effect the other way counts as inactive or inconclusive.

SMILES	ALDH1A1 inh	CBFb-RUNX1 inh	HTT cytoprotect	KDM4E inh	HTT aggregate	HPGD inh
CCOC(=O)c1nnn(CC(=O)N2N=C(c3ccccc3)CC2c2ccccc2)c1C(=O)OCC (configuration not stated)	9%	-2%	14%[1.9 µM]	-2%	-2%	u
CCOc1ccccc1C(=O)Nc1cccc(-c2nnc(-c3ccccc3)o2)c1	u	4%	-16%	6%	u	u
C/C(CC(C)C)=N\Nc1ccc(S(N)(=O)=O)cc1[N+](=O)[O-]	-5%	-9%	-3%	-7%	-30%	x
CCN1CCN(Cc2ccc(NC(=O)c3ccc(C)c(NC(=O)c4nccnc4N)c3)cc2C(F)(F)F)CC1	x	u	4%[10 µM]	-1%	2.8µM*	x
COC(=O)c1ccccc1NC(=O)CNc1cc(Cl)ccc1N1CCOCC1	32µM*	-12%	2%[10 µM]	u	32%	-24%
O=C(CN1CCN(c2ccc(F)cc2)CC1)c1cccs1	7.1µM*	-3%	-13%[10 µM]	5%	-14%[9.22 µM]	x
O=C(CSc1nnc(-c2cccnc2)n1Cc1ccco1)c1ccc(Br)cc1	-19%	1%	-8%	7%	-1%	28µM*
COc1ccc(OC)c(C2C(C#N)=C(N)Oc3cc(N)ccc32)c1 (configuration not stated)	11µM*	-2%	10%	u	8%	-7%
Cc1ccccc1N1CCN(CCCN2C(=O)CC(=C(c3ccccc3)c3ccccc3)C2=O)CC1	18µM*	-1%	-26%	-14%	-16%	u
COc1ccccc1N1CCN(C(=O)c2cc(-c3ccco3)on2)CC1	u	-4%	-2%	-8%	13%	2%
C[C@@]12CCC(=O)C=C1CC[C@H]1[C@@H]2[C@@H](O)C[C@]2(C)[C@@H]1CC[C@@]2(O)C(=O)COC(=O)C1CCCC1	x	x	-16%[10 µM]	x	x	x
CC(=O)N1N=C(c2ccccc2)CC1c1cn(Cc2ccccc2)c2ccccc12 (configuration not stated)	28µM*	-19%	-12%[10 µM]	u	u	-13%
O=C(CSc1nnc(-c2ccccc2)o1)c1ccc2c(c1)OCCO2	3.2µM*	1%	-2%	6%	2%	-7%
COc1cccc(CN(C)CC(=O)Nc2sc3c(c2C#N)CCC3)c1OC	25µM*	-8%	17%[10 µM]	u	u	x
Cc1cc2ccccc2n1CCNC(=O)c1ccc(Br)o1	5.6µM*	u	-5%[10 µM]	-23%	-28%[9.22 µM]	x
NC(=S)NNc1cc(Cl)cc(Cl)c1	2µM*	4%	u	2%	19%	-14%
Cc1ccc(-c2ccc(/C=N/N=C3/NC(=O)C(CC(=O)O)S3)o2)c([N+](=O)[O-])c1 (configuration not stated)	-4%	-8%	-11%	-8%	-6%	18µM*
Cc1ccc(-c2nnc3ccc(SCC(=O)N4CCCc5ccccc54)nn23)cc1	u	6%	-17%[10 µM]	-15%	u	-13%
CCCCC#Cc1nc(NC)c2ncn([C@@H]3O[C@@H](CO)[C@H](O)[C@H]3O)c2n1	-1%	7%[21.7 µM]	-11%	6%	x	4%
O=Cc1c(N2CCOCC2)nc2ccccn2c1=O	-2%	2%	-23%	3%	5%	x
COC(=O)c1ccccc1NC(=O)CSc1nccn1C	-10%	-2%	10%	-15%	-1%	-11%
CCOc1ccc(NC(=O)CN2CCN(CC(=O)Nc3ccc(Cl)c(C(F)(F)F)c3)CC2)cc1	13µM*	0%	-31%	-3%	21%[1.84 µM]	-17%
CCCNC(=O)c1ccc2c(=O)n(Cc3ccco3)c(=S)[nH]c2c1	7.1µM*	-13%	-32%	-5%	3%	x
COc1ccc(NCc2nnc(SCC(=O)Nc3ccc(OC)cc3)n2C)cc1	9%	-5%	-50%	2%	-3%	x
Cc1cc(=O)[nH]c(Nc2cccc(C(F)(F)F)c2)n1	5%	4%	11%	-5%	11µM*	-10%
SMILES	ALDH1A1 inh	CBFb-RUNX1 inh	HTT cytoprotect	KDM4E inh	HTT aggregate	HPGD inh
COc1ccc(CNC(=O)c2cnc(C)cn2)c(OC)c1	u	3%	-24%[10 µM]	-3%	3%	-6%
Nn1cc(-c2ccccc2)nc1SCC(=O)NCCc1ccccc1	3.2µM*	-16%	-2%	-6%	-11%	x
O=C1OCCC1Sc1nnc(-c2cccs2)n1Cc1ccccc1 (configuration not stated)	20µM*	2%	-3%	-2%	-7%	-10%
Cc1ccc(NC(=O)N2CCC(C(=O)NCC(C)C)CC2)cc1	9%	3%	3%[10 µM]	2%	-15%	x
COc1ccc(CNC(=O)C2CCC(CNc3c(N4CCCCC4)c(=O)c3=O)CC2)cc1 (configuration not stated)	x	8%	12%[10 µM]	3%	-7%[9.22 µM]	x
C=CCN1C(=O)C(Cc2ccc(SC(F)F)cc2)SC1=Nc1ccc(C(=O)O)cc1 (configuration not stated)	10µM*	-3%	-36%	0%	9%	x
COc1cc(/C=N/NC(=O)c2ccncc2)ccc1Oc1ccc([N+](=O)[O-])cn1	u	-1%	-34%	u	-13%	x
CC(C)N(c1ccccc1)c1ccc(NC(=O)CCl)cc1	0.4µM*	5%	7%[10 µM]	-2%	u	x
CCCCCn1c(=O)[nH]c2cc(C(=O)N3CCN(CC)CC3)ccc2c1=O	u	6%	30%	-26%	-9%	-12%
COc1ccc(NC(C)=O)cc1S(=O)(=O)Nc1ccc(C(=O)N2CCCC2)cc1	x	u	-19%[10 µM]	-7%	-20%[9.22 µM]	x
CC(C)CNC(=O)c1cc([N+](=O)[O-])ccc1N1CCCCC1	0%	0%	19%[10 µM]	8%	17%	-9%
O=C(Nc1nc2ccc(Cl)cc2s1)[C@@H]1CCCN1C(=O)c1cccs1	25µM*	-12%	16%[10 µM]	-7%	u	u
O=C(CCl)N(Cc1ccccc1)c1ccccc1	0.079µM*	-14%	-22%[10 µM]	-9%	u	x
C(=N\n1cnc2ccccc21)/c1cccnc1	1%	5%	4%	0%	-23%	-6%
COc1ccc(C(=O)CSc2nc(C(C)(C)C)nc3ccccc23)cc1	14µM*	29%	13%[10 µM]	-8%	8%[9.22 µM]	x
CC1(C)OC(=O)N(CCc2ccccc2)C1(C)O (configuration not stated)	2%	4%	-7%	-1%	-4%	-12%
Cn1c(=O)c2c(nc(CN3CCN(C(=O)c4ccco4)CC3)n2CCCc2ccccc2)n(C)c1=O	1.3µM*	2%	3%	11%	20%	-1%
CCSC1=C(C#N)C2(CCCCC2)C(C#N)=C(N)N1	10µM*	1%	-25%[10 µM]	2%	u	-3%
C=CCNC(=O)c1sc(-c2ccccc2)nc1C	5%	4%	-29%	-4%	-7%	x
C/C(=C\c1ccccc1)CN1CCN(Cc2ccc(C)o2)C(CCO)C1 (configuration not stated)	15%	-5%	24%[10 µM]	-6%	11%[9.22 µM]	x
COc1cc(/C=C2/S/C(=N/S(=O)(=O)Cc3ccccc3)NC2=O)c([N+](=O)[O-])cc1OC	x	3%	-5%[10 µM]	-10%	3%[9.22 µM]	x
CCN1C(=O)c2cccc3c(S(=O)(=O)Nc4ccccn4)ccc1c23	7.9µM*	5%	-38%	-18%	12%	-5%
